# High-throughput results (PubChem BioAssay)
# Rows were chosen to be rich in hits. Some 15% of all compounds tested hit in one or more screens of this group.
# VP16 counter – counter-screen for ROR gamma inhibitors: Gal4-VP16 reporter; Drosophila S2 Gal4-VP16 UAS-luciferase, luminescence, 20 h; Potency, µM (series often up to 53.6 µM), inactives show at the highest dose activity, negative = inhibition, actives largely listed as inhibitors; 310,000 tested, 3.5% active;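 also: Gal4-VP16 expression switched on by copper sulfate through the metallothionein promoter; nearly all actives have a fitted effect of over 50% in size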
# ELG1 DNA repair – ELG1-dependent DNA repair inhibition. HEK293T ELG1-luciferase reporter, luminescence, 16 h; DNA damage induced by 5-fluorouridine. Potency, µM (titrated, usually from 46.1 µM), inactives show top-dose activity change, negative = inhibition, hits mostly inhibitors. 330,000 tested, 2.3% active. AID 504467; also: nearly all actives have a fitted effect of over 55% in size
#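 Quantitative HTS, concentration-response format. 2,000 cells/well co-treated with 5-fluorouridine and compound, 16 hr in 5% CO2 at 37 °C; ONE-Glo luminescence read after 30 min.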
# TDP1 cell CPT – DT40-hTDP1 cell growth loss with CPT; chicken DT40 Tdp1-/-;hTDP1 cells + 20 nM CPT, ATP luminescence, 48 h; Potency, µM (highest dose often 46.2 µM), without a hit: at the highest dose activity change, negative = growth inhibition, most hits filed as inhibitors; 420,000 tested, 12% active; AID 686979; also: nearly all actives have a fitted effect of over 55% in size
#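 Cell growth measured by CellTiter-Glo luminescence after a minimum 48 h, 37 C compound exposure with 20 nM CPT in Tdp1-knockout DT40 cells stably expressing hTDP1, seeded 400/well; qHTS titration format.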
# RORgamma inh – ROR gamma (mouse) transcription inhibition; AID 2551; Drosophila S2 Gal4-RORgamma UAS-luciferase reporter, 20 h; Potency, µM (doses to about 53.6 µM), for inactives: at the highest dose activity change, negative = inhibition, hits mostly inhibitors; P51450; 310,000 tested, 5.4% active; also: nearly all actives have a fitted effect of over 60% in size
# Target sequence (P51450 whole entry, looked up, the tested form may be a part): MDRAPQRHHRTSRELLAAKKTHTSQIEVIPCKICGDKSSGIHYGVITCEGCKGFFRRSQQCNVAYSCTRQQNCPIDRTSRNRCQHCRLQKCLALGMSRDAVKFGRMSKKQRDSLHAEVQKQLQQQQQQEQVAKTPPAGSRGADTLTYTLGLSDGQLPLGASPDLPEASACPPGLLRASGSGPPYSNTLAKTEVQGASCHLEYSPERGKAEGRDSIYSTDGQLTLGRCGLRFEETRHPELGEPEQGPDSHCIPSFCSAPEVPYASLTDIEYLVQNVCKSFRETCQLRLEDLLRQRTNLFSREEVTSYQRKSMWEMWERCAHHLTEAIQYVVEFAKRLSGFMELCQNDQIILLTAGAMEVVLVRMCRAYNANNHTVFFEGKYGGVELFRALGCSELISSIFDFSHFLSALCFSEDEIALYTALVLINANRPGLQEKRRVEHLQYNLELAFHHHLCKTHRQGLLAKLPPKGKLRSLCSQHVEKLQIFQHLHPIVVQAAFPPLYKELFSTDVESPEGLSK
#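 Using a luciferase readout, inhibitors were identified by reduced reporter activity in Drosophila cells coexpressing a copper-inducible Gal4–ROR gamma fusion and UAS-driven Photinus luciferase, incubated 20 hr after 700 uM copper sulfate.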
# TDP1 cell noCPT – qHTS for Inhibitors of human tyrosyl-DNA phosphodiesterase 1 (TDP1): qHTS in cells in absence of CPT | DT40 Tdp1-/- hTDP1 cells, no CPT, ATP luminescence, 48 h | Potency, µM (highest dose often 46.2 µM), for the others: at the top dose activity change, negative = growth inhibition, most hits filed as inhibitors | 420,000 tested, 15% active | AID 686978, 2013; also: nearly all actives have a fitted effect of over 55% in size
#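 Chicken DT40 Tdp1-/- cells complemented with human TDP1, screened without camptothecin (DMSO vehicle only), 400 cells/well. Compounds pin-transferred, cells incubated at 37 °C for at least 48 hr. Growth read as ATP-dependent luminescence (CellTiter-Glo, 30 min at RT).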
# ALOX12 inh – ALOX12 (human) lipoxygenase inhibition. P18054. purified 12hLO, xylenol orange hydroperoxide absorbance. Potency, µM (titrated, usually from 108 µM), inactives show at the top dose activity change, negative = inhibition, most hits filed as inhibitors. 580,000 tested, 1.1% active. AID 1671190
#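 Hydroperoxide product was detected by ferrous iron/xylenol orange as the 573 to 405 nm absorbance ratio. Arachidonic acid at 40 uM (final) was turned over for 30 min at room temperature by 150 nM human 12hLO, pH 7.0 Hepes buffer, after 15 min compound preincubation.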
# * hit, by the source's call; ? = inconclusive; nt = no result shown; [ ] = another dose, or the depositor's remark. Calls follow the shape of the dose curve; as a rule, active = well fitted curve in the direction sought with a large enough effect; inconclusive = small, poorly fitted or top-dose-only effect, or another doubt; inactive = no such curve, though single readings can be large; an effect the other way counts as inactive or inconclusive. % is scaled to controls: 0 for no effect and ±100 for the full control effect; potency is read from the fitted curve at half-maximal effect.
SMILES,VP16 counter,ELG1 DNA repair,TDP1 cell CPT,RORgamma inh,TDP1 cell noCPT,ALOX12 inh
COc1ccc(C2=NN(C(=O)c3ccccc3)C(c3ccccc3)C2)c(O)c1 (stereo not drawn),6%,?,?,-44%,18µM*,0%
O=C(NC1CCCCC1)C(c1cccs1)N(CCCN1CCOCC1)C(=O)c1ccc(-c2ccccc2)[nH]1 (stereo not drawn),?,?,?,0%,15µM*,?
CCOC(=O)c1ccccc1NC(=O)Cc1sc(-c2cccnc2)nc1-c1ccc(C)cc1,-11%,?,nt,35%,nt,nt
CC1CCN(S(=O)(=O)c2cnc(Cl)c(Br)c2)CC1,-10%,?,-16%,5%,-24%,2%
CCc1cccc(CC)c1NC(=S)NCc1ccc2c(c1)OCO2,?,0%,23µM*,8.9µM*,18µM*,?
O=C(NCCOc1ccccc1)c1cc2ccccc2oc1=O,nt,nt,nt,nt,nt,18%
Cc1nc2ncccn2c1C(=O)N1CCC(=O)N(CC2CC2)C(C(C)C)C1 (stereo not drawn),nt,nt,nt,nt,nt,68%
Fc1ccccc1/C=N/NC(=S)Nc1ccc(Cl)cc1Cl,1.3µM*,?,2.3µM*,0.63µM*,1.8µM*,1%
COC(=O)c1c(NC(=O)c2ccccc2N(C)S(=O)(=O)c2ccccc2)sc2c1CCCC2,-7%,?,16µM*,-20%,15µM*,1%
CCN(CC)C(=O)CN1C(=O)NC2(CCC(C)CC2)C1=O (stereo not drawn),nt,nt,nt,nt,nt,36%
OC(CN1CCN(C(c2ccccc2)c2ccccc2)CC1)c1ccccc1 (stereo not drawn),-6%,0%,?,-8%,?,nt
CN(Cc1ccc(Cl)cc1)S(=O)(=O)c1cn(C)c(=O)n(C)c1=O,nt,nt,nt,nt,nt,-10%
C[C@@H]1CN([C@@H](C)CO)S(=O)(=O)c2ccc(Br)cc2O[C@@H]1CN(C)Cc1ccccn1,nt,nt,?,nt,?,26%
CC(C)(C)NC(=O)CNC(=O)CCc1ncc(-c2ccc(Cl)cc2Cl)o1,nt,nt,nt,nt,nt,-48%
CCOC(=O)CCC(=O)NNC(=O)c1ccc(NC(=O)c2ccccc2)cc1,-1%,27%,18µM*,-6%,?,177%
O=C(CSc1ncnc2c1cnn2-c1cccc(Cl)c1)NCC1CCCO1 (stereo not drawn),-18%,-13%,?,?,15µM*,?
CN(C)S(=O)(=O)c1cccc(NC(=O)c2ccc(S(=O)(=O)N3CCCCC3)cc2)c1,nt,?,?,nt,?,-8%
CCCCCCCOc1ccc(C(=O)O)cc1,nt,nt,nt,nt,nt,13%
COc1cc(C(=O)N2CCC(CC(=O)NCCN3CCCCCC3)CC2)cc(OC)c1OC,nt,nt,nt,nt,nt,-8%
C=CCn1c(C)cc(C(=O)CSc2nnc(NC(C)C)s2)c1C,13%,19%,?,40%,?,0%
COCCNC(=O)c1ccc(OC2CCN(C(C)CCSC)CC2)c(Cl)c1 (stereo not drawn),nt,nt,nt,nt,nt,2%
CCOc1ccc(-c2cc3c(N4CCC(C(=O)NCc5cccs5)CC4)nccn3n2)cc1,nt,nt,nt,nt,nt,18%
CSc1ccccc1C(=O)O,nt,nt,nt,nt,nt,6%
O=C(NNc1cc(N2CCOCC2)nc(N2CCOCC2)n1)c1ccc(Cl)c(Cl)c1,?,-3%,?,14µM*,?,0%
CCCCNC(=S)NCC(c1ccccc1)c1c[nH]c2ccccc12 (stereo not drawn),?,-28%,12%,?,?,45µM*
C(=C\c1ccncc1)/c1ccncc1,-14%,0%,0%,-6%,24%,-8%
CCc1nnc(NC(=O)[C@@H](NS(=O)(=O)c2ccc3c(c2)OCCO3)C(C)C)s1,nt,nt,-11%,nt,?,2%
COc1ccc(CNC(=O)CCCn2ccc3cc(S(=O)(=O)N4CCCC4)ccc32)cc1,4%,?,18µM*,25%,12µM*,-5%
